Results as given in the supplement of paper PMC8975748.
Structures can show the parent of a compound that is named as a salt. ± gives the standard deviation of the averaged measurements.

How the values were obtained:
[1] = test system: Saccharomyces cerevisiae BY4741 SeMeCo community; assay: mean cell size (pixel area) (pixels); higher = larger cells; conditions: 10 µM; 24 h; SM minimal medium
In short: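 Mean cell pixel area per well was determined by automated confocal microscopy with Harmony analysis of paraformaldehyde-fixed cells. The cells, a Saccharomyces cerevisiae BY4741 community of four plasmids that each complement one auxotrophy and carry a fluorescent marker, were incubated for 24 h with drug at a final 10 µM in SM medium in 384-well plates. Numbers are averaged over 3 replicates. Same SeMeCo high-content imaging drug screen: Selleck FDA-approved drugs at 10 µM, 24 h in SM medium, 384-well plates, 3 replicates.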

[2] = test system: Saccharomyces cerevisiae BY4741 SeMeCo community; assay: z-score of prototroph abundance vs DMSO median; higher = larger share of this subpopulation than in DMSO controls; conditions: 10 µM; 24 h; SM minimal medium; subpopulation (auxotrophy): Prototroph
In short: (§1)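 Four plasmids, each restoring a single auxotrophy and encoding a distinct fluorescent protein, were carried by a Saccharomyces cerevisiae BY4741 community. After overnight growth to OD600 1.0 and dilution to 0.3, 70 µl per well was grown for 24 h in minimal SM medium on 384-well plates acoustically predosed with library drugs at 10 µM final. Following paraformaldehyde fixation, automated confocal microscopy was used, with single-auxotroph fluorescent strains defining thresholds and autofluorescence correction. Subpopulation abundance was then scored as a z-score against the vehicle-well median.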

[3] = test system: Saccharomyces cerevisiae BY4741 SeMeCo community; assay: z-score of subpopulation abundance vs DMSO median, subpopulation auxotrophic for M; higher = larger share of this subpopulation than in DMSO controls; conditions: 10 µM; 24 h; SM minimal medium; subpopulation (auxotrophy): M
In short: as §1

[4] = test system: Saccharomyces cerevisiae BY4741 SeMeCo community; assay: z-score of subpopulation abundance vs DMSO median, subpopulation auxotrophic for L; higher = larger share of this subpopulation than in DMSO controls; conditions: 10 µM; 24 h; SM minimal medium; subpopulation (auxotrophy): L
In short: as §1

[5] = test system: Saccharomyces cerevisiae BY4741 SeMeCo community; assay: z-score of subpopulation abundance vs DMSO median, subpopulation auxotrophic for U; higher = larger share of this subpopulation than in DMSO controls; conditions: 10 µM; 24 h; SM minimal medium; subpopulation (auxotrophy): U
In short: as §1

[6] = test system: Saccharomyces cerevisiae BY4741 SeMeCo community; assay: z-score of subpopulation abundance vs DMSO median, subpopulation auxotrophic for H; higher = larger share of this subpopulation than in DMSO controls; conditions: 10 µM; 24 h; SM minimal medium; subpopulation (auxotrophy): H
In short: as §1

[7] = test system: Saccharomyces cerevisiae BY4741 SeMeCo community; assay: z-score of subpopulation abundance vs DMSO median, subpopulation auxotrophic for LU; higher = larger share of this subpopulation than in DMSO controls; conditions: 10 µM; 24 h; SM minimal medium; subpopulation (auxotrophy): LU
In short: as §1

[8] = test system: Saccharomyces cerevisiae BY4741 SeMeCo community; assay: z-score of subpopulation abundance vs DMSO median, subpopulation auxotrophic for LM; higher = larger share of this subpopulation than in DMSO controls; conditions: 10 µM; 24 h; SM minimal medium; subpopulation (auxotrophy): LM
In short: as §1

[9] = test system: Saccharomyces cerevisiae BY4741 SeMeCo community; assay: z-score of subpopulation abundance vs DMSO median, subpopulation auxotrophic for HM; higher = larger share of this subpopulation than in DMSO controls; conditions: 10 µM; 24 h; SM minimal medium; subpopulation (auxotrophy): HM
In short: as §1

[10] = test system: Saccharomyces cerevisiae BY4741 SeMeCo community; assay: z-score of subpopulation abundance vs DMSO median, subpopulation auxotrophic for HU; higher = larger share of this subpopulation than in DMSO controls; conditions: 10 µM; 24 h; SM minimal medium; subpopulation (auxotrophy): HU
In short: as §1

[11] = test system: Saccharomyces cerevisiae BY4741 SeMeCo community; assay: z-score of subpopulation abundance vs DMSO median, subpopulation auxotrophic for UM; higher = larger share of this subpopulation than in DMSO controls; conditions: 10 µM; 24 h; SM minimal medium; subpopulation (auxotrophy): UM
In short: as §1

[12] = test system: Saccharomyces cerevisiae BY4741 SeMeCo community; assay: z-score of subpopulation abundance vs DMSO median, subpopulation auxotrophic for HLU; higher = larger share of this subpopulation than in DMSO controls; conditions: 10 µM; 24 h; SM minimal medium; subpopulation (auxotrophy): HLU
In short: as §1

[13] = test system: Saccharomyces cerevisiae BY4741 SeMeCo community; assay: z-score of subpopulation abundance vs DMSO median, subpopulation auxotrophic for HLM; higher = larger share of this subpopulation than in DMSO controls; conditions: 10 µM; 24 h; SM minimal medium; subpopulation (auxotrophy): HLM
In short: as §1

[14] = test system: Saccharomyces cerevisiae BY4741 SeMeCo community; assay: z-score of subpopulation abundance vs DMSO median, subpopulation auxotrophic for HUM; higher = larger share of this subpopulation than in DMSO controls; conditions: 10 µM; 24 h; SM minimal medium; subpopulation (auxotrophy): HUM
In short: as §1

[15] = test system: Saccharomyces cerevisiae BY4741 SeMeCo community; assay: z-score of subpopulation abundance vs DMSO median, subpopulation auxotrophic for LUM; higher = larger share of this subpopulation than in DMSO controls; conditions: 10 µM; 24 h; SM minimal medium; subpopulation (auxotrophy): LUM
In short: as §1

[16] = test system: Saccharomyces cerevisiae BY4741 SeMeCo community; assay: z-score of subpopulation abundance vs DMSO median, subpopulation auxotrophic for HLUM; higher = larger share of this subpopulation than in DMSO controls; conditions: 10 µM; 24 h; SM minimal medium; subpopulation (auxotrophy): HLUM
In short: as §1

[17] = test system: Saccharomyces cerevisiae BY4741 SeMeCo community; assay: z-score of subpopulation abundance vs DMSO median, subpopulation auxotrophic for HL; higher = larger share of this subpopulation than in DMSO controls; conditions: 10 µM; 24 h; SM minimal medium; subpopulation (auxotrophy): HL
In short: as §1

Compound | mean cell size [1] | z-score of prototroph abundance [2] | z-score of subpopulation abundance [3] | z-score of subpopulation abundance [4] | z-score of subpopulation abundance [5] | z-score of subpopulation abundance [6] | z-score of subpopulation abundance [7] | z-score of subpopulation abundance [8] | z-score of subpopulation abundance [9] | z-score of subpopulation abundance [10] | z-score of subpopulation abundance [11] | z-score of subpopulation abundance [12] | z-score of subpopulation abundance [13] | z-score of subpopulation abundance [14] | z-score of subpopulation abundance [15] | z-score of subpopulation abundance [16] | z-score of subpopulation abundance [17]
CN1C2CCCC1CC(NC(=O)c1nn(C)c3ccccc13)C2 (centres undefined) [Granisetron] | 12.3 ± 0.14 | -0.04 | 1.71 | -0.54 | 0.07 | -1.03 | -0.92 | -0.49 | 0.6 | -0.71 | 0.55 | -0.07 | -0.1 | 0.05 | -0.48 | -0.81 | –
Cc1ncc([N+](=O)[O-])n1CC(C)O (centres undefined) [Secnidazole] | 12.4 ± 0.14 | -0.48 | -0.32 | -0.91 | 1.82 | -0.22 | 0.55 | -0.67 | -0.21 | 0.82 | 0.75 | 0.35 | -0.55 | 0.55 | -0.06 | -0.46 | -0.51
COCCCOc1ccnc(C[S+]([O-])c2nc3ccccc3[nH]2)c1C (centres undefined) [Rebeprazole sodium] | 12.5 ± 0.13 | -0.38 | 0.58 | -0.68 | 0.15 | -0.76 | -0.77 | 0.03 | 0.23 | -0.49 | 0.75 | 1.09 | -0.22 | 0.36 | 0.11 | 0.04 | -0.55
C[C@@H](O)[C@H]1C(=O)N2C(C(=O)OCOC(=O)C(C)(C)C)=C(SC3CN(C4=NCCS4)C3)[C@H](C)[C@H]12 [Tebipenem Pivoxil] | 12.4 ± 0.16 | 0.66 | -0.17 | 0 | 0.02 | -0.29 | -0.6 | 0.18 | -0.9 | -0.03 | -0.27 | -0.99 | -0.55 | -0.67 | 0.09 | -0.74 | -0.41
Clc1ccc(CCC(Cn2ccnc2)Sc2c(Cl)cccc2Cl)cc1 (centres undefined) [Butoconazole] | 12.08 ± 0.019 | -10 | -8.6 | 2.88 | -0.41 | 36.2 | -0.9 | -2.25 | 1.61 | 7.63 | 0.29 | 9.84 | 27.1 | 5.14 | 3.75 | 32.1 | 31.6
Oc1c(Cl)cc(Cl)c2cccnc12 [Chloroxine] | 13.6 ± 0.85 | -16.8 | 3.4 | -0.75 | -1.29 | 13.2 | 11.5 | 10.6 | 28.2 | 12.7 | 1.02 | 33.8 | 45.7 | 19.8 | 17.1 | 32.5 | 21.7
CCCCc1oc2ccccc2c1C(=O)c1cc(I)c(OCCN(CC)CC)c(I)c1 [Amiodarone HCl] | 11.3 ± 0.26 | -5.29 | 9.41 | -2.82 | -0.62 | 1.97 | -1.37 | 1.3 | 3.86 | 4.02 | 9.26 | 4.05 | 5.74 | 4.79 | 6.07 | 5.2 | 3.55
Cc1[nH]c(=O)c(C#N)cc1-c1ccncc1 [Milrinone] | 12.4 ± 0.18 | 1 | -0.56 | -0.03 | 0.34 | -0.52 | -0.56 | -0.5 | -0.67 | -0.62 | -0.1 | -0.86 | -0.75 | -1.04 | -0.06 | -1.21 | -0.41
CCCN1C[C@H](C)[C@@H](O)[C@](C)(O)[C@@H](CC)OC(=O)[C@H](C)[C@@H](O[C@H]2C[C@@](C)(OC)[C@@H](O)[C@H](C)O2)[C@H](C)[C@@H](O[C@@H]2O[C@H](C)C[C@H](N(C)C)[C@H]2O)[C@](C)(O)C[C@H]1C [Gamithromycin] | 12.3 ± 0.13 | -0.29 | -0.59 | 0.42 | -0.04 | 2.25 | -0.16 | 0.13 | 0.24 | -0.26 | -0.02 | 0.75 | -0.18 | 0.28 | -0.04 | -0.18 | 0.97
CCS(=O)(=O)CCn1c([N+](=O)[O-])cnc1C [Tinidazole] | 12.26 ± 0.046 | 0.58 | -0.75 | 0.1 | 0.56 | – | 0.29 | 0.29 | -1.1 | -0.4 | – | 0.09 | -1.15 | -0.47 | -0.2 | -0.4 | -0.55
CCCCN(CCCC)CC(O)c1cc(Cl)cc2c1-c1ccc(Cl)cc1/C2=C/c1ccc(Cl)cc1 (centres undefined) [Lumefantrine] | 12.4 ± 0.14 | -1 | -0.39 | -0.76 | 1.6 | 0.2 | 0.38 | -0.24 | 0.53 | 0.43 | – | -0.32 | -0.39 | 1.37 | 0.62 | -0.39 | -0.58
CO[C@@]1(NC(=O)Cc2cccs2)C(=O)N2C(C(=O)O)=C(COC(N)=O)CS[C@@H]21 [Cefoxitin sodium] | 12.5 ± 0.3 | 1.38 | -0.16 | -1.28 | -0.18 | -0.25 | -0.8 | -1.09 | 0.04 | -0.94 | -0.63 | -1.19 | -0.9 | -1.19 | -0.95 | -0.41 | -0.41
CCN(CC)CCNC(=O)c1cc(S(C)(=O)=O)ccc1OC [Tiapride Hydrochloride] | 12.36 ± 0.12 | -1.37 | 0.16 | 0.96 | 0.29 | 0.23 | 1.17 | 0.55 | 0.84 | 0.47 | 0.43 | 0.72 | 3.15 | 0.14 | 0.9 | 2.52 | 0.93
O=C(Nc1ccc(Oc2ccc(Cl)cc2)c(Cl)c1)c1cc(I)cc(I)c1O [Rafoxanide] | 12.2 ± 0.19 | 0.24 | -0.29 | 1.02 | -1.44 | 1.91 | -0.7 | 0.2 | 0.8 | -0.5 | -0.89 | -0.3 | 0.01 | 0.54 | -0.08 | 0.01 | 1.29
